TDP1 cell CPT: qHTS for Inhibitors of human tyrosyl-DNA phosphodiesterase 1 (TDP1): qHTS in cells in presence of CPT | chicken DT40 Tdp1-/-;hTDP1 cells + 20 nM CPT, ATP luminescence, 48 h | Potency, µM (series often up to 46.2 µM), usual class: inhibitors | 12% of 420,000 active; also: nearly all actives have a fitted effect of over 55% in size
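Chicken DT40 Tdp1-/- cells stably complemented with human TDP1 were seeded at 400 cells/well in medium containing 20 nM camptothecin, exposed to pin-transferred compounds, and grown at 37 °C for at least 48 hr. Viability was read as ATP luminescence.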
TDP1 block: qHTS Assay for Inhibitors of Tyrosyl-DNA Phosphodiesterase (TDP1); Tyrosyl-DNA phosphodiesterase 1 (Homo sapiens), Q9NUW8; Potency, µM (doses to about 130 µM), usual class: inhibitors; 0.28% of 350,000 active; recombinant TDP1, AlphaScreen DNA substrate cleavage; AID 485290, 2010; also: nearly all actives have a fitted effect of over 40% in size
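Signal: AlphaScreen proximity between streptavidin donor and anti-FITC acceptor beads on intact substrate. Reaction: Tdp1 1 nM, substrate 15 nM final, 5 min RT after 15 min compound preincubation.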
TDP1 cell noCPT: qHTS for Inhibitors of human tyrosyl-DNA phosphodiesterase 1 (TDP1): qHTS in cells in absence of CPT; DT40 Tdp1-/- hTDP1 cells, no CPT, ATP luminescence, 48 h; Potency, µM (doses to about 46.2 µM), actives largely listed as inhibitors; 15% of 420,000 active; AID 686978, 2013; also: nearly all actives have a fitted effect of over 55% in size
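Growth kinetics read by CellTiter-Glo luminescence after ≥48 hr at 37 °C. Cells: DT40 Tdp1-/- stably carrying human TDP1, 400 per well, compound exposure in the absence of CPT (DMSO vehicle).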
ClpP mod: qHTS Assay for Activators of ClpP | Potency, µM (doses to about 57.5 µM) | purified B. subtilis ClpP, FRET peptide cleavage, 20 min | AID 651965, 2013 | 1.9% of 340,000 active; active = well fitted falling curve with a large enough effect; inconclusive = small, poorly fitted or top-dose-only effect; inactive = no such curve, though single readings can be large or run the other way; also: the source files actives as falling curves though it sought activators and does not explain the sign; nearly all actives have a fitted effect of over 65% in size
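Purified B. subtilis ClpP, 10 microg/mL final in Tris/HCl pH8 with KCl, BSA, glycerol and Tween-20, cleaved an Abz/nitrotyrosine-quenched decapeptide. Fluorescence (ex 320, em 430) was read at 0 and 20 min at room temperature. Delta was normalized to 5.8 microM ADEP and DMSO/no-enzyme controls.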
Large screens that a line does not name were inactive; ! = not active in a repeat. Shown are actives, neighbours in structure and some others; about 17% of the full set was active somewhere. Unless noted, calls follow the shape of the dose curve; as a rule, active = well fitted curve in the direction sought with a large enough effect; inconclusive = small, poorly fitted or top-dose-only effect, or another doubt; inactive = no such curve, though single readings can be large; an effect the other way counts as inactive or inconclusive.

CC(C)CN1CCC(=O)N(CCOc2ccccc2)CC1	none (no result: TDP1 block)
Cc1noc(C)c1-c1cncnc1-n1ccnc1	none (no result: TDP1 block, ClpP mod)
CSc1ccc(CNC(=O)CCn2ccc3cc(S(=O)(=O)N4CCC(C)CC4)ccc32)cc1	TDP1 cell CPT 21µM, TDP1 cell noCPT inconclusive
CCN(CC)C(=O)c1sc(NC(=O)C(Sc2ccccc2)c2ccccc2)c(C(=O)OC(C)C)c1C (centres undefined)	TDP1 cell CPT inconclusive, TDP1 cell noCPT 16µM
C[C@]12c3[nH]c4ccc(Cl)cc4c3CCN1C(=O)[C@@H](CC(=O)NCCc1ccccn1)C[C@@H]2C(=O)N1CCCCC1	TDP1 cell CPT inconclusive, TDP1 cell noCPT 26µM
NC(=O)c1cc(N=Nc2c(N)[nH]n(-c3c(Cl)cc(Cl)cc3Cl)c2=O)ccc1Cl	none (no result: ClpP mod)
COC(=O)Cc1ccc(N(Cc2ccccc2F)S(=O)(=O)c2ccc(C)cc2)cc1	TDP1 cell CPT 20.6µM, TDP1 cell noCPT 18.4µM (no result: ClpP mod)
Cc1ccc(NC(=O)CCn2c(=S)oc3ccccc32)cc1F	TDP1 cell noCPT inconclusive (no result: TDP1 block, ClpP mod)
CC(=O)N1CCN(C(=O)c2[nH]c(C(F)(F)F)nc2-c2ccccc2)CC1	none (no result: TDP1 block)
COc1ccc2c(c1)CC(C(=O)NCCN1CCN(c3cccc(Cl)c3)CC1)CO2 (centres undefined)	TDP1 cell CPT 16µM, TDP1 cell noCPT 15µM
O=C(NCC1CCCO1)c1cc([N+](=O)[O-])ccc1N1CCC(Cc2ccccc2)CC1 (centres undefined)	TDP1 cell CPT inconclusive, TDP1 cell noCPT 23.1µM
Brc1ccc2c(c1)-c1ccccc1C1=NCCN12	TDP1 cell CPT 1.5µM, TDP1 cell noCPT 0.82µM (no result: TDP1 block)
O=C(NNc1c(Cl)cccc1Cl)c1ccno1	none (no result: TDP1 block)
COc1ccc(C=NN=C2c3ccccc3-c3ccccc32)cc1O	TDP1 cell CPT inconclusive, TDP1 cell noCPT inconclusive (no result: TDP1 block)
CS(=O)(=O)N(CC(=O)NCCSCc1ccccc1)c1cc(C(F)(F)F)ccc1Cl	TDP1 cell CPT 21µM, TDP1 cell noCPT 15µM (no result: TDP1 block)
C/C(=N\NC(=O)c1cccc2ccccc12)c1cccs1	none
Cc1ccc(S(=O)(=O)N2CCC(=O)N(C(COCc3cccc(Cl)c3)C(C)C)CC2)cc1 (centres undefined)	TDP1 cell CPT inconclusive, TDP1 cell noCPT 21µM
CCOc1ccc(S(=O)(=O)NCCc2csc3nc(-c4ccc(F)cc4)nn23)cc1	TDP1 cell CPT 11.6µM, TDP1 cell noCPT 6.51µM
C=CCN(CC=C)S(=O)(=O)c1ccc2nc(NC(=O)C(C)C)sc2c1	TDP1 cell CPT 5.8µM, TDP1 cell noCPT 2.6µM
CCN1CCc2c(sc(NC(=S)NC(=O)c3cccc(F)c3)c2C(N)=O)C1	TDP1 cell CPT inconclusive, TDP1 cell noCPT inconclusive, ClpP mod inconclusive
CCCC1SCC(C)(C)NC1=O (centres undefined)	none (no result: TDP1 block)
C[C@@H]1CN([C@H](C)CO)C(=O)c2cc(Br)cnc2O[C@H]1CN(C)Cc1ccccc1	TDP1 cell noCPT inconclusive (no result: TDP1 block)
CC(CCc1ccccc1)NC(=O)Cn1ncc2c3ccccc3n(Cc3ccccc3)c2c1=O (centres undefined)	TDP1 cell CPT inconclusive, TDP1 cell noCPT inconclusive
CCOc1ccccc1Nc1sc(C(=O)c2ccccc2)c(N)c1C(=O)Nc1ccc(F)cc1	TDP1 cell CPT inconclusive, TDP1 cell noCPT 13µM
Nc1nccnc1C(=O)OCC(=O)Nc1cccc(S(=O)(=O)N2CCCCC2)c1	none
CCOC(=O)c1c(NC(=O)C(C)Sc2cn(CCNC(=O)c3ccccc3OC)c3ccccc23)sc2c1CCC2 (centres undefined)	TDP1 cell CPT 18µM, TDP1 cell noCPT 5.2µM
Cc1c(Cl)cccc1NC(=O)Nc1ccccc1C(N)=O	TDP1 cell CPT 4.1µM, TDP1 cell noCPT 6.5µM
CCCOc1ccccc1-n1sc2c(c1=S)-c1cc(OC)cc3c1N(C(=O)C3=O)C2(C)C	TDP1 cell CPT 16µM, TDP1 cell noCPT 16µM
COc1ccc(NC(=O)CN2C(=O)NC3(CCCc4ccccc43)C2=O)c(OC)c1 (centres undefined)	TDP1 cell noCPT inconclusive, ClpP mod 16µM
CC1(CNC(=O)C(=O)NCC2(C)CO2)CO1 (centres undefined)	TDP1 cell CPT 0.82µM, TDP1 cell noCPT 1.64µM (no result: TDP1 block, ClpP mod)
COc1ccccc1N1CCN(C(=O)c2cc3cc(C)ccc3[nH]2)CC1	TDP1 cell CPT inconclusive, TDP1 cell noCPT inconclusive (no result: TDP1 block)
CCCn1c(SCC(=O)NCCc2ccccc2)nnc1C(C)C	none (no result: TDP1 block, ClpP mod)
CCc1nc2ccc(C(=O)NCCN3CCOCC3)cn2c1N(C=O)Cc1ccc(OC)cc1	none (no result: TDP1 block)
CC(NC(=O)CN1C(=O)c2cccnc2Oc2ccc(Cl)cc21)c1ccccc1 (centres undefined)	TDP1 cell CPT inconclusive, TDP1 cell noCPT inconclusive
CN1CCN(c2ccc(NC(=O)COc3ccccc3Cl)cc2)CC1	TDP1 cell CPT 16µM, TDP1 cell noCPT 16µM
COCCCNC(=S)N1CCN(c2nc(-c3ccc(Cl)cc3)cs2)CC1	TDP1 cell CPT inconclusive, TDP1 cell noCPT 18µM (no result: TDP1 block)
O=C(CCn1c(=O)oc2cc(Cl)ccc21)Nc1ccc(N2CCOCC2)cc1	none (no result: ClpP mod)
COC(=O)Cn1c2ccc(OC)cc2c2nc(C)sc21	none (no result: ClpP mod)
Cc1noc(C)c1CSc1nc2ccccc2nc1NS(=O)(=O)c1ccc(Cl)cc1	TDP1 cell CPT 15µM, TDP1 cell noCPT 12µM
COC(=O)c1ccc(-c2ccc([C@H]3[C@H]4C=CC[C@@H](C)[C@@H]4C(=O)N3Cc3ccccc3)c(F)c2)cc1	TDP1 cell CPT 6.51µM, TDP1 cell noCPT 3.26µM
CCOc1ccc(NC(=O)CSc2nccn2C2CCCC2)cc1	TDP1 cell noCPT inconclusive
Cc1cccc2c1-c1sc(C(=O)N3CCN(c4cccc(Cl)c4)CC3)cc1CO2	none
C[C@@H]1CCC2C(C)(C)C3CC21CC[C@@]3(C)O (some centres undefined)	none (no result: ClpP mod)
CC(C(=O)NCCSCc1cccc(Cl)c1)N(c1ccccc1)S(C)(=O)=O (centres undefined)	TDP1 cell CPT 21µM!, TDP1 cell noCPT 13µM! (no result: TDP1 block)
O=C(c1cc2nc(-c3ccccc3)cc(C(F)(F)F)n2n1)N1CCN2CCCC2C1 (centres undefined)	TDP1 cell noCPT inconclusive
CN(C)C(=O)c1cccc(-c2cccc(-c3nc(C(=O)NCc4ccccc4)cc4c3[C@@H](CCO)N(S(=O)C(C)(C)C)C4)c2)c1 (some centres undefined)	TDP1 cell CPT 18µM, TDP1 cell noCPT 15µM (no result: TDP1 block)
CC1=C(C(=O)Nc2ccc(C)cc2C)C(CC(C)C)n2nc(SCc3ccccc3C)nc2N1 (centres undefined)	TDP1 cell CPT 10µM, TDP1 cell noCPT 12µM
Cc1ccc(S(=O)(=O)CCCS(=O)(=O)c2ccc(C)cc2)cc1	none
Cc1cc2[nH]c(=O)c(=O)[nH]c2cc1S(=O)(=O)NCc1ccc(F)cc1	none
CC(NC(=O)Cn1cccc1C(=O)c1ccccc1)c1ccccc1 (centres undefined)	TDP1 cell CPT 13µM, TDP1 cell noCPT inconclusive
N#CCc1ccc(NC(=O)Nc2cccc(Cl)c2)cc1	TDP1 cell CPT 16µM, TDP1 cell noCPT inconclusive
CCOc1ccc(-c2cc3c(=O)n(Cc4nc(-c5ccc(OCC)c(OC)c5)oc4C)ccn3n2)cc1Cl	none

Source: PubChem (National Center for Advancing Translational Sciences (NCATS))
